{
  "source": "PubChem BioAssay (Tox21)",
  "note": "Results filed as inconclusive are left out. A number with no mark means an inactive call. The source made the active and inactive calls. Calls come from the whole dose curve; as a rule, active = well fitted curve in the direction sought with a large enough effect in the repeat runs; inconclusive = weak or mixed curves; inactive = no such curve, though single readings can be large; an effect the other way counts as inactive or inconclusive. % is set by controls: 0 for no effect and ±100 for the full control effect; potency is the fitted concentration of half-maximal effect.",
  "data": [
    {"test": "A CellTox Green Cytotoxicity Assay to monitor cytotoxicity in HepG2 cells - 40 hour (AID 1224879); note: nearly all actives have a fitted effect of over 40% in size", "conditions": "CellTox Green fluorescence; series mostly up to 76.8 µM; cytotoxicity increase: at the top concentration", "procedure,_shortened": "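Read-out is fluorescence of a cyanine dye excluded from live cells that stains DNA of dead HepG2 cells, with signal proportional to cytotoxicity. Plates were read at 0, 8, 16, 24, 32 and 40 h after compound addition.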", "values": [
      {"compound": "Cc1c([N+](=O)[O-])c(C)c([N+](=O)[O-])c(C(C)(C)C)c1[N+](=O)[O-]", "cytotoxicity increase": "15.8%"},
      {"compound": "Nc1ccccc1-c1ccccc1", "cytotoxicity increase": "8.15%"},
      {"compound": "CCCCn1cc[n+](C)c1", "note": "(tested in a mixture with another compound)", "cytotoxicity increase": "1.59%"},
      {"compound": "CCC(C)c1cccc(C(C)CC)c1O", "note": "(stereo unspecified)", "Potency": "19.5 µM (active)"},
      {"compound": "FC(F)C(F)(F)OCC(Cn1cncn1)c1ccc(Cl)cc1Cl", "note": "(stereo unspecified)", "Potency": "48.7 µM (active)"},
      {"compound": "CC(C)[C@@H](Nc1ccc(C(F)(F)F)cc1Cl)C(=O)OC(C#N)c1cccc(Oc2ccccc2)c1", "note": "(stereo partly specified)", "cytotoxicity increase": "-4.37%"},
      {"compound": "CC(C)N(C(=O)CCl)c1ccccc1", "Potency": "43.6 µM (active)"},
      {"compound": "O=C(N[C@@H]1N=C(c2ccccc2F)c2cccc3c2N(CC3)C1=O)c1cc2ccccc2[nH]1", "Potency": "9.52 µM (active)"},
      {"compound": "C#CCC1=C(C)C(OC(=O)C2C(C=C(C)C)C2(C)C)CC1=O", "note": "(stereo unspecified)", "cytotoxicity increase": "1.29%"},
      {"compound": "CCOP(=O)(Sc1ccccc1)Sc1ccccc1", "cytotoxicity increase": "-2.38%"},
      {"compound": "C[C@@H]1CC2=CC(=O)CC[C@@H]2[C@H]2CC[C@@]3(C)[C@@H](CC[C@]3(C)O)[C@@H]21", "cytotoxicity increase": "-4.29% [at 35.3 µM]"},
      {"compound": "CCN1CCC2(CC1)COc1cc3c(cc12)N(C(=O)c1ccc(-c2ccc(-c4nnc(C)o4)cc2C)cc1)CC3", "Potency": "45.2 µM (active)"},
      {"compound": "CCCCON=O", "cytotoxicity increase": "-6.01%"},
      {"compound": "ClC1=C(Cl)[C@]2(Cl)[C@H]3[C@H]([C@@H]4C=C[C@H]3C4)[C@@]1(Cl)C2(Cl)Cl", "Potency": "54.9 µM (active)"},
      {"compound": "C=CCBr", "cytotoxicity increase": "1.21%"},
      {"compound": "CC(=O)[O-].CC(=O)[O-].CC(=O)[O-].[Sb+3]", "cytotoxicity increase": "-22.4% [at 2.72 µM]"},
      {"compound": "O=S(=O)(O)F", "cytotoxicity increase": "-2.38%"},
      {"compound": "[O-][Cl+3]([O-])([O-])O", "cytotoxicity increase": "-16.2%"},
      {"compound": "CC(Cc1ccc2c(c1)OCO2)NO", "note": "(stereo unspecified)", "cytotoxicity increase": "-10.7%"},
      {"compound": "COC(=O)c1ccccc1S(=O)(=O)NC(=O)Nc1nc(C)nc(OC)n1", "cytotoxicity increase": "-0.694%"},
      {"compound": "COc1ccc2c3c1O[C@H]1[C@H](O)CC[C@H]4[C@@H](C2)N(C)CC[C@@]341", "cytotoxicity increase": "8.58%"},
      {"compound": "CN1[C@@H]2CC[C@H]1CC(O)C2", "note": "(stereo partly specified)", "cytotoxicity increase": "-16.6%"},
      {"compound": "CSC(C)(C)/C=N/O", "cytotoxicity increase": "0.66%"},
      {"compound": "CNC(=O)CSP(=O)(OC)OC", "cytotoxicity increase": "-3.4%"},
      {"compound": "CC(=O)O.CC(=O)O.CC(=O)O.CC(=O)O.CC(=O)O.CC(=O)O.CC(=O)O.O.O.[Cr].[Cr].[Cr]", "cytotoxicity increase": "3.08%"},
      {"compound": "CC(=O)C(Cl)C(=O)N(C)C", "note": "(stereo unspecified)", "cytotoxicity increase": "17.5%"},
      {"compound": "O=[N+]([O-])c1ccccc1-c1ccccc1", "cytotoxicity increase": "3.77%"},
      {"compound": "COP(=S)(OC)Oc1ccc([N+](=O)[O-])c(C)c1", "cytotoxicity increase": "-13.4%"},
      {"compound": "CCNc1nc(NC(C)C(C)C)nc(SC)n1", "note": "(stereo unspecified)", "cytotoxicity increase": "0.5%"}
    ]},
    {"test": "qHTS RealTime-Glo MT Cell Viability Assay in HEK293 cells - 0 hour (AID 1224880); note: nearly all actives have a fitted effect of over 45% in size; for activity change, negative = cytotoxicity: top concentration of the series differs between compounds", "conditions": "RealTime-Glo luminescence; series mostly up to 76.8 µM; activity change, negative = cytotoxicity: at the top concentration", "procedure,_shortened": "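Cells were seeded together with NanoLuc luciferase and a prosubstrate that viable cells reduce to a luciferase substrate. After a 5 h incubation at 37 C/5% CO2, compounds were added and luminescence was measured repeatedly during 40 h of treatment.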", "values": [
      {"compound": "c1ccc2nc(N3CCNCC3)ccc2c1", "activity change, negative = cytotoxicity": "0.129% [at 35.3 µM]"},
      {"compound": "Cc1c([N+](=O)[O-])c(C)c([N+](=O)[O-])c(C(C)(C)C)c1[N+](=O)[O-]", "activity change, negative = cytotoxicity": "24.3%"},
      {"compound": "Nc1ccccc1-c1ccccc1", "activity change, negative = cytotoxicity": "3.52%"},
      {"compound": "CCCCn1cc[n+](C)c1", "note": "(tested in a mixture with another compound)", "activity change, negative = cytotoxicity": "-0.384%"},
      {"compound": "CCC(C)c1cccc(C(C)CC)c1O", "note": "(stereo unspecified)", "activity change, negative = cytotoxicity": "2.53%"},
      {"compound": "FC(F)C(F)(F)OCC(Cn1cncn1)c1ccc(Cl)cc1Cl", "note": "(stereo unspecified)", "activity change, negative = cytotoxicity": "-0.637%"},
      {"compound": "CC(C)[C@@H](Nc1ccc(C(F)(F)F)cc1Cl)C(=O)OC(C#N)c1cccc(Oc2ccccc2)c1", "note": "(stereo partly specified)", "activity change, negative = cytotoxicity": "-11.8%"},
      {"compound": "Nc1ccc(N=Nc2ccccc2)cc1", "activity change, negative = cytotoxicity": "-14.3%"},
      {"compound": "CC(C)N(C(=O)CCl)c1ccccc1", "Potency": "inactive"},
      {"compound": "O=C(N[C@@H]1N=C(c2ccccc2F)c2cccc3c2N(CC3)C1=O)c1cc2ccccc2[nH]1", "activity change, negative = cytotoxicity": "-8.49% [at 35.3 µM]"},
      {"compound": "C#CCC1=C(C)C(OC(=O)C2C(C=C(C)C)C2(C)C)CC1=O", "note": "(stereo unspecified)", "activity change, negative = cytotoxicity": "-1.12%"},
      {"compound": "CCOP(=O)(Sc1ccccc1)Sc1ccccc1", "activity change, negative = cytotoxicity": "-9.99%"},
      {"compound": "C[C@@H]1CC2=CC(=O)CC[C@@H]2[C@H]2CC[C@@]3(C)[C@@H](CC[C@]3(C)O)[C@@H]21", "activity change, negative = cytotoxicity": "1.48% [at 35.3 µM]"},
      {"compound": "CCN1CCC2(CC1)COc1cc3c(cc12)N(C(=O)c1ccc(-c2ccc(-c4nnc(C)o4)cc2C)cc1)CC3", "Potency": "25.4 µM (active)"},
      {"compound": "CCCCON=O", "activity change, negative = cytotoxicity": "-3.39%"},
      {"compound": "ClC1=C(Cl)[C@]2(Cl)[C@H]3[C@H]([C@@H]4C=C[C@H]3C4)[C@@]1(Cl)C2(Cl)Cl", "Potency": "inactive"},
      {"compound": "C=CCBr", "activity change, negative = cytotoxicity": "-2.42%"},
      {"compound": "CC(=O)[O-].CC(=O)[O-].CC(=O)[O-].[Sb+3]", "activity change, negative = cytotoxicity": "-11.8% [at 2.72 µM]"},
      {"compound": "O=S(=O)(O)F", "activity change, negative = cytotoxicity": "0.442%"},
      {"compound": "[O-][Cl+3]([O-])([O-])O", "activity change, negative = cytotoxicity": "-13%"},
      {"compound": "CC(Cc1ccc2c(c1)OCO2)NO", "note": "(stereo unspecified)", "activity change, negative = cytotoxicity": "-1.25%"},
      {"compound": "Cc1cccc(Cc2cnc[nH]2)c1C", "activity change, negative = cytotoxicity": "5.43% [at 35.3 µM]"},
      {"compound": "COC(=O)c1ccccc1S(=O)(=O)NC(=O)Nc1nc(C)nc(OC)n1", "activity change, negative = cytotoxicity": "8.67%"},
      {"compound": "CC(C)(C)c1ccc(OP(=O)(Oc2ccccc2)Oc2ccccc2)cc1", "activity change, negative = cytotoxicity": "-19.6%"},
      {"compound": "COc1ccc2c3c1O[C@H]1[C@H](O)CC[C@H]4[C@@H](C2)N(C)CC[C@@]341", "activity change, negative = cytotoxicity": "-1.11%"},
      {"compound": "CN1[C@@H]2CC[C@H]1CC(O)C2", "note": "(stereo partly specified)", "activity change, negative = cytotoxicity": "16%"},
      {"compound": "CSC(C)(C)/C=N/O", "activity change, negative = cytotoxicity": "0.918%"},
      {"compound": "CNC(=O)CSP(=O)(OC)OC", "activity change, negative = cytotoxicity": "9.81%"},
      {"compound": "CN", "activity change, negative = cytotoxicity": "19.3%"},
      {"compound": "CC(=O)O.CC(=O)O.CC(=O)O.CC(=O)O.CC(=O)O.CC(=O)O.CC(=O)O.O.O.[Cr].[Cr].[Cr]", "activity change, negative = cytotoxicity": "13.1%"},
      {"compound": "CC(=O)C(Cl)C(=O)N(C)C", "note": "(stereo unspecified)", "activity change, negative = cytotoxicity": "8.53%"},
      {"compound": "COP(=O)(OC)O/C(=C\\Cl)c1cc(Cl)c(Cl)cc1Cl", "activity change, negative = cytotoxicity": "-7.92%"},
      {"compound": "O=[N+]([O-])c1ccccc1-c1ccccc1", "activity change, negative = cytotoxicity": "1.81%"},
      {"compound": "CC(=O)[O-].CC(=O)[O-].CC(=O)[O-].[Cr+3]", "activity change, negative = cytotoxicity": "-9.72%"},
      {"compound": "COP(=S)(OC)Oc1ccc([N+](=O)[O-])c(C)c1", "activity change, negative = cytotoxicity": "-3.98%"},
      {"compound": "CCNc1nc(NC(C)C(C)C)nc(SC)n1", "note": "(stereo unspecified)", "activity change, negative = cytotoxicity": "4.42%"},
      {"compound": "O=S1OCC2C(CO1)C1(Cl)C(Cl)=C(Cl)C2(Cl)C1(Cl)Cl", "note": "(stereo unspecified)", "activity change, negative = cytotoxicity": "-5.57%"}
    ]}
  ]
}
